Assay results reported in PubChem BioAssay AID624331 (National Center for Advancing Translational Sciences (NCATS), 2012).
Results filed as inconclusive are left out. Where a call stands in place of a potency, no number is given. The source made the active and inactive calls. The call rests on the fitted dose curve; in most records, active means well fitted activation curve with a large enough effect; inconclusive means small, poorly fitted or top-dose-only effect; inactive means no such curve, though single readings can be large or run the other way.

Assay: qHTS assay for re-activators of p53 using a Luc reporter: Hit Validation with no p53 Expressed
Conditions: p53-null cells, luciferase reporter counter-screen; series mostly up to 46.1 µM
Method in brief: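 Counter-screen of primary hits in a cell line not transfected with p53, in Opti-MEM with 10% FBS; compounds at several concentrations (10 mM stock, 1:5; top 46.1 µM in well), 24 h at 37 deg C, 5% CO2. Luminescence read after 10 min with Amplite reagent.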
Potency means the concentration at half of the fitted maximal effect.

SMILES | Potency
O=C(CSc1ccccc1)Nc1ccc(-c2nc3ccccc3[nH]2)cc1 | inactive
Cc1ccccc1C(=O)Nc1ccc(Br)cn1 | inactive
C/C(Cn1nnc([N+](=O)[O-])n1)=N\NC(=O)c1ccc(C)cc1 | inactive
CCC(=O)Nc1ccc2oc(-c3cccc(C)c3)nc2c1 | inactive
O=C(CNc1ccccc1)N/N=C/c1c[nH]c2ccccc12 | inactive
Cc1ccccc1OCC(=O)Nc1cccc2nsnc12 | inactive
Cc1ccc(NC(=O)Nc2ccccc2)c(Br)c1 | inactive
CC(=O)Nc1ccc(Nc2cc(C)nc3c(-c4ccccc4)cnn23)cc1 | inactive
O=C(CSc1nnc(-c2ccc(O)cc2)o1)Nc1ccc2c(c1)OCCO2 | inactive
CN(Cc1ccccc1)c1ncnc2ccc(Br)cc12 | inactive
Cc1cc(C)cc(NC(=O)c2sc3nc(C)cc(C)c3c2N)c1 | inactive
CC(C)/C=C1\CC/C(=C\c2ccc(N(C)C)cc2)C1=O | inactive
O=C(Nc1nc2ccccc2s1)c1ccc2c(c1)OCO2 | inactive
COc1ccccc1-c1nc(-c2ccc(Br)o2)no1 | 820 nM (active)
COc1ccc(CNc2nc(-c3ccccc3)nn2C(=O)c2ccc([N+](=O)[O-])cc2)cc1 | inactive
COc1ccc(C(C#N)N2N=C(c3ccccc3)CC2c2ccccc2)cc1OC (centres undefined) | inactive
CC1CCN(C2=C(NS(=O)(=O)c3ccc(Br)cc3)C(=O)c3ccccc3C2=O)CC1 | inactive
CCCCC(=O)Nc1cccc(NC(=S)NC(=O)Cc2ccccc2)c1 | inactive
CC(=O)c1cc2c(C)c(C(=O)c3ccccc3)oc2cc1O | inactive
Cc1cc(C)cc(NC(=O)CSc2nnc(-c3ccccc3C)o2)c1 | inactive

SMILES | Potency
CC(Sc1nc(N)cc(=O)[nH]1)C(=O)NNC(=O)c1cccc(Cl)c1 (centres undefined) | inactive
O=c1oc(-c2ccc(O)c(O)c2)cc2cc(O)cc(O)c12 | inactive
O=[N+]([O-])c1ccc(NC(=S)NCCc2ccc(F)cc2)cc1 | inactive
O=c1nc2sc3ccccc3n2c(=O)n1-c1cccc(Cl)c1 | inactive
CS(=O)(=O)c1ccc2nc(NC(=O)c3ccco3)sc2c1 | inactive
CC(C)(C)OC(=O)N1CCC(C(=O)Nc2ccc3c(c2)CCC3)CC1 | inactive
Cc1ccc(C(=O)c2c3ccc([N+](=O)[O-])cc3[n+]([O-])n2CCCN)cc1 | inactive
Cc1cc(C(=O)COC(=O)c2cccc(O)c2)c(C)n1C1CC1 | inactive
CCCCC(=O)NC(c1ccc(Cl)cc1Cl)c1ccc2cccnc2c1O (centres undefined) | inactive
COc1ccc(N2C(=O)CC(Cc3ccc(Br)cc3)C2=O)cc1 (centres undefined) | inactive
Cc1cc(NC(=O)c2ccco2)sc1C | inactive
O=C(CSc1nc2ccccc2c(=O)[nH]1)c1ccc(O)c(O)c1 | inactive
Nn1cnnc1N/N=C\c1ccc(-c2ccccc2[N+](=O)[O-])o1 | inactive
N#C/C(=C/c1cccnc1)c1ccccc1 | inactive
CS(=O)(=O)N1CCC(C(=O)Nc2cc(Cl)c(Cl)cc2Cl)CC1 | inactive
C=CCOc1c(OC)cc(/C=N/Nc2cccc(C(=O)O)c2)c(Br)c1Br | inactive
O=[N+]([O-])c1cccc(NC(=S)N2CCc3ccccc32)c1 | inactive
O=C(CCc1nc(-c2ccccc2)no1)N1CCCC1 | inactive
c1ccc(-c2cc3cc4c(cc3cn2)OCO4)cc1 | inactive
